# In the supplement of paper PMC10338343:
# ± gives the standard deviation.
# System: MILI (PIWIL2) piRISC loaded with piRNA #1 (26 nt)
# Experiment: pre-steady-state target cleavage rate (min^-1); guide: piRNA #1 5'p-UGAGGUAGUAGGUUGUAUAGUAUCCA; MIWI and MILI are mouse PIWI proteins and EfPiwi is from a freshwater sponge; tags in brackets are library labels; higher = faster piRNA-guided slicing of the target
# Conditions: auxiliary factor: 500 nM mouse GTSF1
# Summary of the method: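 Three pooled Cleave-'n-Seq trials supplied the data, with k3 capped at 0.0001 min^-1. In each, […] transcribed, DNA-blocked target RNA library and 1 nM active affinity-purified piRISC with one synthetic guide reacted in HEPES–potassium acetate buffer at 33 °C for 0–8 or 0–960 min, with or without 500 nM GTSF1 partner protein. Uncleaved targets were sequenced and normalised to depth and to weakly complementary targets. A burst-and-steady-state fit provided the pre-steady-state cleavage rate.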
# 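Further: 1 nM active piRISC with 0.1 nM target library at 33 °C single turnover.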
row,Sequence,pre-steady-state target cleavage rate
1,GGAGACCUAUGUAUACAACCUACUACAUCA,0.0269 ± 0.0059
2,GGAGUGCAUACUAUACAACCUACUUCCUCA,0.00653 ± 0.0022
3,GGAGACCUUACUAUACUACCUUCUACCUCA,0.0109 ± 0.0029
4,GGAGACCUAUGAUAUCAUCCUACAACCUCA,0.00348 ± 0.003
5,GGAGACCUAUCUAUAGAACCUACUACCUCA,0.0821 ± 0.013
6,GGAGACCAAACUAUAGAACCUACUACCUCA,0.13 ± 0.028
7,GGAGACCUAUCUAUUACAACCUACUACCUCA,0.0546 ± 0.0098
8,GGAGACCUUACUAUACAACCUACAACGUCA,0.0109 ± 0.0043
9,GGAGACCUAUGAAUACAACCUACUACCUACA,0.00696 ± 0.0027
10,GGAGACCUAUGAAUACAACCUUCUACCUCA,0.00275 ± 0.0024
11,GGAGACCUAUCUAUACAACCUACUCACCUCA,0.0886 ± 0.011
12,GGAGACCUAUCUAUUCAACCUACUACGUCA,0.0451 ± 0.0089
13,GGAGACCUAUGUAUACGACCUACUACCUCA,0.0178 ± 0.0033
14,GGAGACCUAUGAAUACAACCUACUACCGUCA,0.00898 ± 0.0024
15,GGAGACCUAUGAAUACAUCCUACUACCUGA,0.00353 ± 0.002
16,GGAGACGAUACUAUACAACCUACAUCCUCA,0.05 ± 0.011
17,GGAGACCUAAGUAUACAACCUACUACCACA,0.0885 ± 0.012
18,GGAGACCUAUGUAUAGCAACCUACUACCUCA,0.0101 ± 0.003
19,GGAGAGGAUACUUUAGAACCUACUACCUCA,0.153 ± 0.0078
20,GGAGACCUUUCUAUACAACGUACUACCUCA,0.013 ± 0.003
21,GGAGACCUAUGUAUUCUACCUACUACCUCA,0.0111 ± 0.0026
22,GGAGACCUAUGAUUACUACCUACUAGCUCA,0.0036 ± 0.0032
23,GGAGACCUAUCUAUACAACCUACUACCCA,0.098 ± 0.019
24,GGAGACCUAUGAUAACAACCUACUGCCUCA,0.00428 ± 0.0031
